Inconclusive results are not listed. The source made the active and inactive calls. Unless noted, calls follow the shape of the dose curve; as a rule, active = well fitted curve in the direction sought with a large enough effect in the repeat runs; inconclusive = weak or mixed curves; inactive = no such curve, though single readings can be large; an effect the other way counts as inactive or inconclusive.
Columns and labels:
[1] = molecular target: Progesterone receptor (Homo sapiens) (UniProt P06401); assay: qHTS assay to identify small molecule agonists of the progesterone receptor (PR) signaling pathway (AID 1346784; calls by dose curve; also: nearly all actives have a fitted effect of over 30% in size)
Chain of Progesterone receptor (Homo sapiens) (P06401 whole entry, looked up): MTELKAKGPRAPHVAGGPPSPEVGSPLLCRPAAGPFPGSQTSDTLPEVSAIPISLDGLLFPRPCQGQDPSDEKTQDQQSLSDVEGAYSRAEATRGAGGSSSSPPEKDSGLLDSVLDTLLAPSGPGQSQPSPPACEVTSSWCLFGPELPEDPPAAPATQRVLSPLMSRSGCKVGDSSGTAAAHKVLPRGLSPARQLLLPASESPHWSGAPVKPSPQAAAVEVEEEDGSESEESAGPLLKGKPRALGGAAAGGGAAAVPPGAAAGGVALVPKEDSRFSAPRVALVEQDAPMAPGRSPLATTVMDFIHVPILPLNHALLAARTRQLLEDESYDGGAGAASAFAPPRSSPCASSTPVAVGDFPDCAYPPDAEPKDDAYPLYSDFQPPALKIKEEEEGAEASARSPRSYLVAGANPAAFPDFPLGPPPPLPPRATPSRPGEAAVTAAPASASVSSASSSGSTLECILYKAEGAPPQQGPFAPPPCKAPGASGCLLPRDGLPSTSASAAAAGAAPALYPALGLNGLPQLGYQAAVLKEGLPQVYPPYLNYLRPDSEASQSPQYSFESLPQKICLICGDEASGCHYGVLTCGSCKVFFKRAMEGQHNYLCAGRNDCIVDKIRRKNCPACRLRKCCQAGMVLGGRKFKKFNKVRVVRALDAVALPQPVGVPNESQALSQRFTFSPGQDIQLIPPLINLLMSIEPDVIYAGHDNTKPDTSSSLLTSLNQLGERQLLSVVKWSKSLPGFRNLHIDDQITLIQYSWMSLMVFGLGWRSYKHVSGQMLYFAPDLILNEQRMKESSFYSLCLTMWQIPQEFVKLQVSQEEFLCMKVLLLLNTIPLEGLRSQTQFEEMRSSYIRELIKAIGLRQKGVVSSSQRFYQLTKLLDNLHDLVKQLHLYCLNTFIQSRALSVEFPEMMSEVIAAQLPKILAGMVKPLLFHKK
Procedure, shortened: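 Reporter assay, GripTite PR-UAS-bla HEK 293T cells: 16 hr exposure to DMSO-dissolved compounds at 37C, 5% CO2, in steroid-depleted (2% charcoal-stripped FBS) medium; beta-lactamase measured by FRET fluorescence.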

[2] = molecular target: Progesterone receptor (Homo sapiens) (UniProt P06401); assay: qHTS assay to identify small molecule antagonists of the progesterone receptor (PR) signaling pathway (AID 1346795; active = well fitted inhibition curve with a large enough effect in the signal ratio in the repeat runs, not every such curve was filed as active; the % refers to the signal ratio)
Procedure, shortened: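 Stimulus R5020 at 1 nM final; cells HEK293T PR-UAS-bla; medium with 2% charcoal-stripped FBS; compound exposure 16 hr at 37C, 5% CO2; detection by FRET beta-lactamase substrate, 2 hr, room temperature.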

[3] = qHTS assay to identify small molecule antagonists of the progesterone receptor (PR) signaling pathway - cell viability counter screen (AID 1346798); also: series mostly up to about 92 µM; nearly all actives have a fitted effect of over 50% in size
Procedure, shortened: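 In the same plates used for the beta-lactamase readout, cell viability of compound- and R5020-treated PR-UAS-bla HEK293T cells (16 hr, 37C) was assessed by CellTiter-Glo luminescence.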

[4] = qHTS assay to identify small molecule agonists of the progesterone receptor (PR) signaling pathway - cell viability counter screen (AID 1346799; calls by dose curve; also: nearly all actives have a fitted effect of over 45% in size; also: potency is read from the fitted curve at half-maximal effect)
Procedure, shortened: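 Multiplexed viability read: CellTiter-Glo luminescence, 30 min RT, following LiveBLAzer FRET measurement on PR-UAS-bla HEK293T cells exposed to compounds 16 hr.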

[5] = qHTS assay to identify small molecule antagonists of the TGF-beta/Smad signaling pathway - cell viability counter screen (AID 1346824); also: nearly all actives have a fitted effect of over 50% in size
Procedure, shortened: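 SBE-bla HEK 293T cells were plated overnight at 37 C, then given compounds in DMSO plus TGF-beta1 (added as 0.25 ng/mL solution) for 5 hr. After the bla read, CellTiter-Glo was added to the same wells and luminescence read after 30 min at room temperature.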

[6] = qHTS assay to identify small molecule agonists of the TGF-beta/Smad signaling pathway - cell viability counter screen (AID 1346829); also: top concentration of the series differs between compounds; nearly all actives have a fitted effect of over 45% in size
Procedure, shortened: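 After overnight seating at 37 C and 5% CO2, reporter cells got compounds for 5 hr and FRET substrate for 2 hr; cell viability then came from CellTiter-Glo luminescence.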

[7] = qHTS assay to identify small molecule agonists of the TGF-beta/Smad signaling pathway (AID 1346859; active = well fitted activation curve with a large enough effect in the signal ratio in the repeat runs, not every such curve was filed as active; the % refers to the signal ratio; also: series mostly up to about 77 µM)
Procedure, shortened: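 Screening used HEK 293T SBE-bla cells at 4,000/well. Test agents: 5 hr, 37 C. Detection: FRET substrate, 2 hr RT, then excitation 405 nm with emissions at 460 and 530 nm.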

[8] = molecular target: Thyrotropin-releasing hormone receptor (Homo sapiens) (UniProt P34981); assay: qHTS assay to identify small molecule antagonists of the thyrotropin-releasing hormone receptor (TRHR) signaling pathway (AID 1346877; active = well fitted inhibition curve with a large enough effect in the repeat runs, not every such curve was filed as active; also: series mostly up to about 51 µM)
Chain of Thyrotropin-releasing hormone receptor (Homo sapiens) (P34981 whole entry, looked up): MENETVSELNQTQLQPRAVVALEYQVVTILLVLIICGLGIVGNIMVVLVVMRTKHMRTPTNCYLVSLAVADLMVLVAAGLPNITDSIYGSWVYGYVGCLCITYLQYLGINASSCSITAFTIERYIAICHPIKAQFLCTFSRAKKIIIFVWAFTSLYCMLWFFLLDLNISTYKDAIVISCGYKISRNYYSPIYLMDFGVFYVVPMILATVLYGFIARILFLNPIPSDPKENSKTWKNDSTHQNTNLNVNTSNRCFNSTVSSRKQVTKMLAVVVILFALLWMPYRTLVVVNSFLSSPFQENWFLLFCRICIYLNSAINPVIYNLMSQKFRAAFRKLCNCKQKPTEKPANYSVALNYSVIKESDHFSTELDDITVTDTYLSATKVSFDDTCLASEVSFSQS
Procedure, shortened: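 TRHR-expressing HEK293 cells loaded with calcium dye for 2 h at 37 C; compounds pre-incubated 5 min at room temperature before TRH challenge at 1 nM final. Intracellular calcium fluorescence read kinetically for 3 min; 15 concentrations in triplicate.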

[9] = molecular target: Thyrotropin-releasing hormone receptor (Homo sapiens) (UniProt P34981); assay: qHTS assay to identify small molecule agonists of the thyrotropin-releasing hormone receptor (TRHR) signaling pathway (AID 1346891; calls by dose curve; also: series mostly up to about 58 µM)
Procedure, shortened: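 Readout was intracellular calcium fluorescence in TRHR-Hek293 cells. Cells were incubated 18 h, dye-loaded 2 h at 37 °C, and treated with compound in agonist mode.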

[10] = Caspase-3/7 induction in HepG2 cells by small molecules, qHTS assay (AID 1346978); also: nearly all actives have a fitted effect of over 15% in size
Procedure, shortened: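 Wild-type HepG2 cells (2,000/well) were settled 5 h at 37 C, 5% CO2, then exposed to compounds in DMSO for 17 h. Caspase-3/7 activity was read by luminescence 30 min after adding Caspase-Glo 3/7 reagent at room temperature.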

[11] = Caspase-3/7 induction in CHO-K1 cells by small molecules, qHTS cell viability counter screen (AID 1346979); also: nearly all actives have a fitted effect of over 35% in size
Procedure, shortened: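 Following a 5hr settling period, CHO-K1 cells at 1,500 per well received DMSO-dissolved compounds. Cell viability was quantified 16hr later by CellTiter-Fluor fluorescence, measured after 1hr with reagent at 37C.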

[12] = Caspase-3/7 induction in CHO-K1 cells by small molecules, qHTS assay (AID 1346980); also: nearly all actives have a fitted effect of over 15% in size
Procedure, shortened: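 Wild-type cells were seeded at 1,500 per well and settled 5 hr at 37 C, 5% CO2, then exposed to DMSO-dissolved compounds for 17 hr. Caspase-Glo 3/7 reagent was added, and luminescence was read after 30min at room temperature.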

[13] = Caspase-3/7 induction in HepG2 cells by small molecules, qHTS cell viability counter screen (AID 1346981); also: series mostly up to about 92 µM; nearly all actives have a fitted effect of over 30% in size
Procedure, shortened: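 Wild-type HepG2 cells, 2,000/well, settled 5 hr at 37 C, 5% CO2 before compound addition. Viability read by CellTiter-Fluor fluorescence, reagent added after 16 hr compound exposure, then 1 hr at 37C, in the same wells as the caspase read.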

[14] = molecular target: Cytochrome P450 2C19 (Homo sapiens) (UniProt P33261); assay: Cytochrome P450 Family 2 Subfamily C Member 19 (CYP2C19) small molecule antagonists: luciferase reporter qHTS assay (AID 1671197); also: nearly all actives have a fitted effect of over 65% in size; also: potency is read from the fitted curve at half-maximal effect
Chain of Cytochrome P450 2C19 (Homo sapiens) (P33261 whole entry, looked up): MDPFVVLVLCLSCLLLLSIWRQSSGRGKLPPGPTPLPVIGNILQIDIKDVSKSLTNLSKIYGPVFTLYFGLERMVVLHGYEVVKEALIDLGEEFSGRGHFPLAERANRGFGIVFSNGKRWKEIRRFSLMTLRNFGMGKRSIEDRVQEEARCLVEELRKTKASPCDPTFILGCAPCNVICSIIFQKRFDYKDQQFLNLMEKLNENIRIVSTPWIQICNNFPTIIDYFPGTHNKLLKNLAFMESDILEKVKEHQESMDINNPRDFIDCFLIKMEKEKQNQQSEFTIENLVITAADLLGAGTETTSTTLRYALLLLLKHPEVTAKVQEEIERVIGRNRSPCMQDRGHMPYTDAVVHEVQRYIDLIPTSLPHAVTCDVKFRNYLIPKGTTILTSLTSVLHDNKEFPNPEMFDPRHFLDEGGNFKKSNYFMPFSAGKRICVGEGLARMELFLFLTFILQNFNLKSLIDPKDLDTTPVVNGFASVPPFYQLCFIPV
Procedure, shortened: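 Inhibition of CYP2C19 was scored from loss of luminescence in a P450-Glo proluciferin substrate assay, NADPH-started and run 1 h at 37C, with ketoconazole as positive control.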

[15] = Human pregnane X receptor (PXR) small molecule agonists, qHTS cell viability counter screen (AID 1346977); also: nearly all actives have a fitted effect of over 50% in size
Procedure, shortened: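 In each well, the PXR reporter HepG2 line was checked for viability: CellTiter-Fluor reagent added 23hr post-dosing, fluorescence read after 1hr incubation at 37C.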

[16] = molecular target: Nuclear receptor subfamily 1 group I member 2 (Homo sapiens) (UniProt O75469); assay: Human pregnane X receptor (PXR) small molecule agonists, qHTS assay (AID 1346982); also: nearly all actives have a fitted effect of over 35% in size; also: potency is read from the fitted curve at half-maximal effect
Chain of Nuclear receptor subfamily 1 group I member 2 (Homo sapiens) (O75469 whole entry, looked up): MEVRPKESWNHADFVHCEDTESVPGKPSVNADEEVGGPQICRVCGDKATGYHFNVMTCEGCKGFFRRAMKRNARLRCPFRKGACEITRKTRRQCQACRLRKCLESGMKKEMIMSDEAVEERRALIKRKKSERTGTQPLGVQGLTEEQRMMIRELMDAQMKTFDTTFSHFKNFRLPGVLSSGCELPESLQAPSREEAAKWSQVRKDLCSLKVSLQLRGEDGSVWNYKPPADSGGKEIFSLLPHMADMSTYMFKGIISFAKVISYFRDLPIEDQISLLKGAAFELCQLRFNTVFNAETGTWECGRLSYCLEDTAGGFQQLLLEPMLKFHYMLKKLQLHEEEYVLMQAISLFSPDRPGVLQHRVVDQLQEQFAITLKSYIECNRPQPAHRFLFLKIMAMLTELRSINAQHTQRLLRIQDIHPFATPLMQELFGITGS
Procedure, shortened: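 PXR-Luc HepG2 reporter cells (CYP3A4-driven luciferase) in 5% charcoal-stripped FBS medium, plated 5 h before compound addition, then treated 24 h at 37C. Luciferase read by ONE-Glo luminescence after 30 min at room temperature.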

[17] = molecular target: Cytochrome P450 2D6 (Homo sapiens) (UniProt P10635); assay: Cytochrome P450 Family 2 Subfamily D Member 6 (CYP2D6) small molecule antagonists: luciferase reporter qHTS assay (AID 1671196); also: nearly all actives have a fitted effect of over 50% in size; also: potency is read from the fitted curve at half-maximal effect
Chain of Cytochrome P450 2D6 (Homo sapiens) (P10635 whole entry, looked up): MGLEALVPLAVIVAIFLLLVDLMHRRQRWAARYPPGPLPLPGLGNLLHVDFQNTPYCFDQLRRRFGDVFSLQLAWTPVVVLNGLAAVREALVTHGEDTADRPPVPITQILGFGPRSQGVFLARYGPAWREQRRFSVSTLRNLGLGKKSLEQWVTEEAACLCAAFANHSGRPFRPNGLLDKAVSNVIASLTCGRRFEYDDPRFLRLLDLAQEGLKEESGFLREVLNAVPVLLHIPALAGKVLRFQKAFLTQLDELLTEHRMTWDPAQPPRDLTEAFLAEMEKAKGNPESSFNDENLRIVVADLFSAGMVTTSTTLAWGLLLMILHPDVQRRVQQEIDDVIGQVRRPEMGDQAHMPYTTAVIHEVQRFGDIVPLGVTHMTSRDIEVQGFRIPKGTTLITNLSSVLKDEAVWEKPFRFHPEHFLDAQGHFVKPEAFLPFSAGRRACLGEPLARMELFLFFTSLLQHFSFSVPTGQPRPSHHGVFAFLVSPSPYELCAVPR
Procedure, shortened: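 Cell-free P450-Glo system: CYP2D6 with proluciferin substrate was pre-incubated with compound for 10 min, then reacted with NADPH regeneration for 1 h at room temperature. Luciferin product was detected after 20 min, and data were reported as relative luminescence units.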

[18] = molecular target: Nuclear receptor subfamily 1 group I member 2 (Rattus norvegicus) (UniProt Q9R1A7); assay: Rat pregnane X receptor (rPXR) activation by small molecules, qHTS assay (AID 1346983); conditions: rPXR luciferase reporter cells, One-Glo luminescence, 24 h; max activation: active compounds read high; also: nearly all actives have a fitted effect of over 20% in size
Chain of Nuclear receptor subfamily 1 group I member 2 (Rattus norvegicus) (Q9R1A7 whole entry, looked up): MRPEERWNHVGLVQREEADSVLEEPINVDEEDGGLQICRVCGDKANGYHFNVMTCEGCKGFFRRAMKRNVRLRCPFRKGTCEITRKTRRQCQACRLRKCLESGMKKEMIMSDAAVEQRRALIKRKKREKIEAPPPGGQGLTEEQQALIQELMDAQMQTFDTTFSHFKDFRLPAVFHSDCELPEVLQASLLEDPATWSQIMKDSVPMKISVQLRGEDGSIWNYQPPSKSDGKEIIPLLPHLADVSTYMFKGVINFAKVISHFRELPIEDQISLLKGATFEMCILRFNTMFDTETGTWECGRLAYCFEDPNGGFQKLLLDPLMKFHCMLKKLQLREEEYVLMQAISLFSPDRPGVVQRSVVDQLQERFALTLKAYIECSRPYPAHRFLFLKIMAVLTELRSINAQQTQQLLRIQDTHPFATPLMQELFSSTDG
Procedure, shortened: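 Cell-based rPXR luciferase reporter assay, 2,000 cells per well, rested 5hr at 37 C before compound addition in DMSO, then 24 hr at 37 C. One-Glo reagent was added and luminescence read after 30 min at room temperature.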

[19] = molecular target: Nuclear receptor subfamily 1 group I member 2 (Homo sapiens) (UniProt O75469); assay: CYP3A4 induction through human pregnane X receptor (PXR) by small molecules, qHTS assay (AID 1346984); also: nearly all actives have a fitted effect of over 40% in size
Procedure, shortened: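 DPX-2 HepG2 cells carrying a PXR response element and CYP3A4-promoter luciferase construct, treated with compounds 24 hr at 37C. Then P450-Glo CYP3A4 Luciferin-IPA substrate (3uM final) for 3 hr at 37C, One-Glo added, luminescence read.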

[20] = molecular target: Nuclear receptor subfamily 1 group I member 2 (Homo sapiens) (UniProt O75469); assay: Human pregnane X receptor (PXR) activation by small molecules, qHTS assay (AID 1346985); also: nearly all actives have a fitted effect of over 40% in size
Procedure, shortened: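 DPX-2 cells (HepG2 co-transfected with a PXR response element and a CYP3A4-promoter luciferase construct) were seeded at 2,000 per well, rested 5 hr at 37C, then exposed to DMSO-dissolved compounds for 24 hr. Activation was read as luciferase luminescence.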
% is scaled to controls: 0 for no effect and ±100 for the full control effect.

Cc1cc(N)n(-c2ccccc2)n1
inactive: Potency [1] | Potency [2] | Potency [3] | Potency [4] | outcome [5] | outcome [6] | outcome [7] | outcome [8] | outcome [9] | Potency [10] | Potency [11] | Potency [12] | Potency [13]
active: Potency [14] 28.3 µM

C=CC(O)CCCCC (stereo not drawn)
inactive: Potency [1] | Potency [2] | Potency [3] | Potency [4] | outcome [5] | outcome [6] | outcome [7] | outcome [8] | outcome [9] | Potency [15] | Potency [10] | Potency [11] | Potency [13] | Potency [16] | Potency [17] | Potency [14]

CC(C)(C)c1cc(C=O)cc(C(C)(C)C)c1O
inactive: Potency [1] | Potency [2] | Potency [3] | Potency [4] | outcome [5] | outcome [6] | outcome [7] | outcome [8] | outcome [9] | Potency [15] | Potency [10] | Potency [11] | Potency [12] | Potency [13] | Potency [16]

CCCC(=O)OCc1ccccc1
inactive: Potency [1] | Potency [2] | Potency [3] | Potency [4] | outcome [5] | outcome [6] | outcome [7] | outcome [8] | outcome [9] | Potency [15] | Potency [10] | Potency [11] | Potency [12] | Potency [13] | Potency [16] | Potency [17] | Potency [14]

O=C(O)c1ccccc1[N+](=O)[O-]
inactive: Potency [1] | Potency [2] | Potency [3] | Potency [4] | outcome [5] | outcome [6] | outcome [7] | outcome [8] | outcome [9] | Potency [15] | Potency [10] | Potency [12] | Potency [13] | Potency [16] | Potency [17] | Potency [14]

COc1ccc(CN(CCN(C)C)c2ncccn2)cc1
active: Potency [14] 21.9 µM
inactive: Potency [1] | Potency [2] | Potency [3] | Potency [4] | outcome [5] | outcome [6] | outcome [7] | outcome [8] | outcome [9] | Potency [15] | Potency [11] | Potency [12] | Potency [13] | Potency [16] | max activation [18] -0.0529% | Potency [19] | Potency [20]

Nc1nc(Cl)nc2c1ncn2[C@H]1C[C@H](O)[C@@H](CO)O1
inactive: Potency [1] | Potency [2] | Potency [3] | Potency [4] | outcome [5] | outcome [6] | outcome [7] | outcome [8] | outcome [9] | Potency [15] | Potency [10] | Potency [12] | Potency [13] | Potency [14]
active: Potency [16] 1.71 µM

CC/C=C\CCO
inactive: Potency [1] | Potency [2] | Potency [3] | Potency [4] | outcome [5] | outcome [6] | outcome [7] | outcome [8] | outcome [9] | Potency [10] | Potency [11] | Potency [12] | Potency [13] | Potency [16] | Potency [17] | Potency [14]

O=C(Cl)c1cc(Cl)cc(Cl)c1
inactive: Potency [1] | Potency [2] | Potency [3] | Potency [4] | outcome [5] | outcome [6] | outcome [7] | outcome [8] | outcome [9] | Potency [15] | Potency [10] | Potency [12] | Potency [16] | Potency [17] | Potency [14]

CCCCCCCCCC(C)C=O (stereo not drawn)
inactive: Potency [1] | Potency [2] | Potency [3] | outcome [5] | outcome [6] | outcome [7] | outcome [8] | outcome [9] | Potency [15] | Potency [10] | Potency [11] | Potency [12] | Potency [13] | Potency [17] | Potency [14]
active: Potency [4] 43.3 µM | Potency [16] 48.6 µM

O=C(O)CCc1nc2ccccc2[nH]1
inactive: Potency [1] | Potency [2] | Potency [3] | Potency [4] | outcome [5] | outcome [6] | outcome [7] | outcome [8] | outcome [9] | Potency [15] | Potency [10] | Potency [12] | Potency [13] | Potency [16] | Potency [17]

Cc1ccc2c(Cl)cc(Cl)c(O)c2n1
inactive: Potency [1] | Potency [2] | Potency [3] | Potency [4] | outcome [5] | outcome [6] | outcome [7] | outcome [8] | outcome [9] | Potency [15] | Potency [10] | Potency [11] | Potency [12] | Potency [13] | Potency [16] | Potency [17] | Potency [14]

C/C=C1\[C@H]2C=C(C)C[C@]1(N)c1ccc(=O)[nH]c1C2
inactive: Potency [1] | Potency [2] | Potency [3] | Potency [4] | outcome [5] | outcome [6] | outcome [7] | outcome [8] | outcome [9] | Potency [15] | Potency [10] | Potency [11] | Potency [12] | Potency [16] | max activation [18] -1.47% | Potency [19] | Potency [20] | Potency [17] | Potency [14]

CCc1ccc(C(=O)C(C)CN2CCCCC2)cc1 (stereo not drawn)
inactive: Potency [1] | Potency [2] | Potency [3] | Potency [4] | outcome [5] | outcome [6] | outcome [7] | outcome [8] | outcome [9] | Potency [15] | Potency [10] | Potency [12] | Potency [13] | max activation [18] -6.71% | Potency [20]
active: Potency [17] 0.49 µM | Potency [14] 4.9 µM

C=CC(C)(O)CC/C=C(/C)CCC=C(C)C (stereo not drawn)
inactive: Potency [1] | Potency [2] | Potency [3] | Potency [4] | outcome [5] | outcome [6] | outcome [7] | outcome [8] | outcome [9] | Potency [15] | Potency [11] | Potency [13]
active: Potency [16] 54.5 µM | Potency [14] 10 µM

Cc1ccccc1CCO
inactive: Potency [1] | Potency [2] | Potency [3] | Potency [4] | outcome [5] | outcome [6] | outcome [7] | outcome [8] | outcome [9] | Potency [15] | Potency [10] | Potency [11] | Potency [12] | Potency [13] | Potency [16] | Potency [17] | Potency [14]

Reference: PubChem BioAssay (Tox21)
